Reference: PubChem BioAssay (NCI)
Compounds without any hit were thinned out: in the full panel of roughly 83,000, 20% have a hit.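 The endpoint reported here, percent growth, reads 100 for growth as untreated, 0 for no net growth and -100 for all cells dead.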 Unmarked numbers belong to inactive results. Activity calls are given as the source filed them. Rule for the calls: active = growth percent below 10; inactive = the rest.

Tested on: IGROV1 ovarian
Experiment: NCI-60 one-dose screen, 48 h (100 = growth as untreated, 0 = no growth, -100 = all killed)
Details: 10 µM unless noted

Structure (SMILES) | growth
CC(C)c1[nH]ncc1-c1nc2ccc3[nH]ncc3c2c2c1CCCC2 | 21.9%
Cc1cc(-c2nnc(/C=C/c3ccc4c(c3)OCO4)o2)n[nH]1 | 40.7%
CCN(CC)CCCCCCCNc1cc(OC)cc2c(C)ccnc12 | 52.6%
CCCc1n(Cc2ccc3ccccc3n2)cc[n+]1Cc1ccc2ccccc2n1 | 30.6%
COc1ccc(/C=C2\N=C(c3cccnc3)N(c3ccccc3)NC2=O)cc1 | 115%
COc1ccc(Sc2[nH]c(C=O)c3ccccc23)cc1 | 73.1%
COc1ccc(-n2nc(C(=O)NCC(=O)Nc3nc4cc(OC)ccc4s3)c3ccccc3c2=O)cc1 | -3.66% (active)
CCCCN(CCCC)CCCN=c1nc2c(c(N)n1-c1ccccc1)c(=S)n(-c1ccccc1)c(=S)n2-c1ccccc1 | -70.9% (active)
O=C(/C=C/c1ccccc1)C(Br)C(Br)c1ccccc1 (stereo not drawn) | -45.5% (active)
COc1ccc(Nc2ncccc2C(=O)NCc2cn(Cc3cc(OC)cc(OC)c3)nn2)cc1 | 113%
CN(C)c1ccc(C(c2ccccc2)c2ccc(N(C)C)cc2)cc1 | 113%
COc1ccc(/C(=C\c2cc(OC)c(OC)c(OC)c2)C(=O)N2CCNCC2)cc1 | 102%
CC(=O)c1ccc(Nc2nc(Cl)nc(Oc3c(Cl)cccc3Cl)n2)cc1 | 89.1%
COc1cc2nccc(Oc3ccc(NC(=O)C4(C(=O)Nc5ccc(F)cc5)CC4)cc3)c2cc1Oc1ccc(N)cn1 | -24.1% (active)
N#Cc1nc(-c2ccc(Cl)cc2)cc(-c2ccc(Nc3nc(N4CCCCC4)nc(N4CCCCC4)n3)cc2)c1N | 91.4%
Cc1ccccc1CNc1ncnc2[nH]ncc12 | -19.4% (active)
CN(C)CCOc1nc2c3ccncc3cc(-c3cccc(Cl)c3)c2c2cnccc12 | 28.9%
Cc1ccc(C2CC(c3cccs3)=NN2c2ccc(S(N)(=O)=O)cc2)s1 (stereo not drawn) | 98.8%
CN=C1C=C/C(=N/N=c2/ccn(O)cc2C)C=C1C | 129%
Oc1[nH]c2ccccc2c1/C=c1/ccc2c(c1)N=C(c1ccc(C(F)(F)F)cc1)N=2 | 41.3%

Structure (SMILES) | growth
Clc1ccc(Nc2ncnc3c2sc2ncccc23)cc1 | 66.2%
Nc1nc(N)c2cc(Sc3ccc(Cl)cc3)ccc2n1 | 22.9%
CCN(C(=O)Nc1cccc2ccccc12)c1ccccc1 | 90.4%
CCN(CC)CCCC(C)Nc1cnc(C(=O)Nc2ccc(Cl)c3cccnc23)cn1 (stereo not drawn) | 44.2%
C/C(=N\NC(=S)Nc1ccccc1)c1ccccn1 | 15.7%
C[C@]12CCc3nc(Nc4ccc(O)cc4)sc3C1=CC[C@@H]1[C@@H]2CC[C@]2(C)/C(=N/NC(N)=S)CC[C@@H]12 | -61.2% (active)
CC1(C)C(N(O)C(=O)Nc2ccc(Cl)cc2)N(c2ccc(Cl)cc2)C(=O)N1CC(=O)N/N=C/C=C/c1ccc([N+](=O)[O-])o1 (stereo not drawn) | -5.58% (active)
COc1ccc(C(=O)c2c(N)nc3n2CCCC3)cc1OC | 99.4%
Fc1ccc2c(CN3CCO[C@H](COc4cccc(Cl)c4)C3)c[nH]c2c1 | 63%
CC(=O)c1c(C)nc(-c2cc(C)cc(Cl)c2)nc1-c1cccc(Oc2ccccc2)c1 | 77.7%
FC(F)(F)c1ccc(/C=N/Nc2nnc3n2N=C(c2ccc(Cl)cc2)CS3)cc1 | 49.2%
O=C1/C(=C\c2cccn2C(=O)c2ccccc2)c2ccccc2N1c1c(Cl)cccc1Cl | 71.2%
Cc1ccc(S(=O)(=O)NC(CCC(=O)Nc2ccc(Cl)cc2)C(=O)Nc2ccc(Cl)cc2)cc1 (stereo not drawn) | 34.6%
CNC(=O)c1cc(Oc2ccc(NC(=O)c3nc(S(C)(=O)=O)n(C)c3-c3ccc(F)cc3)cc2)ccn1 | 54.3%
Nc1c(C(=O)c2ccc(Br)cc2)sc2nc3c(cc12)CCCC3 | 108%
CCCCn1cnc(-c2cc(-c3ccccc3)cc(C(F)(F)F)c2)n1 | 103%
COCCCNCC(=O)Nc1c(C)cccc1C | 140%
COc1ccc(/C(=C\c2ccc3c(c2)OCO3)C(=O)Nc2nc3ccccc3s2)cc1 | 103%
COc1ccc2[nH]c(O)c(/C=c3/ccc4c(c3)N=C(c3ccc(C(F)(F)F)cc3)N=4)c2c1 | 55.2%

Tested on: OVCAR-3 ovarian
Experiment: as above
Details: 10 µM unless noted

Structure (SMILES) | growth
CC(C)c1[nH]ncc1-c1nc2ccc3[nH]ncc3c2c2c1CCCC2 | 46.8%
Cc1cc(-c2nnc(/C=C/c3ccc4c(c3)OCO4)o2)n[nH]1 | 63.4%
CCN(CC)CCCCCCCNc1cc(OC)cc2c(C)ccnc12 | 20.6%
CCCc1n(Cc2ccc3ccccc3n2)cc[n+]1Cc1ccc2ccccc2n1 | 9.64% (active)
COc1ccc(/C=C2\N=C(c3cccnc3)N(c3ccccc3)NC2=O)cc1 | 95.9%
COc1ccc(Sc2[nH]c(C=O)c3ccccc23)cc1 | 65.7%
COc1ccc(-n2nc(C(=O)NCC(=O)Nc3nc4cc(OC)ccc4s3)c3ccccc3c2=O)cc1 | 3.53% (active)
CCCCN(CCCC)CCCN=c1nc2c(c(N)n1-c1ccccc1)c(=S)n(-c1ccccc1)c(=S)n2-c1ccccc1 | -100% (active)
O=C(/C=C/c1ccccc1)C(Br)C(Br)c1ccccc1 (stereo not drawn) | -31.1% (active)
COc1ccc(Nc2ncccc2C(=O)NCc2cn(Cc3cc(OC)cc(OC)c3)nn2)cc1 | 96.5%
CN(C)c1ccc(C(c2ccccc2)c2ccc(N(C)C)cc2)cc1 | 94.9%
COc1ccc(/C(=C\c2cc(OC)c(OC)c(OC)c2)C(=O)N2CCNCC2)cc1 | 108%
CC(=O)c1ccc(Nc2nc(Cl)nc(Oc3c(Cl)cccc3Cl)n2)cc1 | 90.9%
COc1cc2nccc(Oc3ccc(NC(=O)C4(C(=O)Nc5ccc(F)cc5)CC4)cc3)c2cc1Oc1ccc(N)cn1 | 49.9%
N#Cc1nc(-c2ccc(Cl)cc2)cc(-c2ccc(Nc3nc(N4CCCCC4)nc(N4CCCCC4)n3)cc2)c1N | 105%
Cc1ccccc1CNc1ncnc2[nH]ncc12 | 117%
CN(C)CCOc1nc2c3ccncc3cc(-c3cccc(Cl)c3)c2c2cnccc12 | 45.6%
Cc1ccc(C2CC(c3cccs3)=NN2c2ccc(S(N)(=O)=O)cc2)s1 (stereo not drawn) | 94%
CN=C1C=C/C(=N/N=c2/ccn(O)cc2C)C=C1C | 117%
Oc1[nH]c2ccccc2c1/C=c1/ccc2c(c1)N=C(c1ccc(C(F)(F)F)cc1)N=2 | 25.8%

Structure (SMILES) | growth
Clc1ccc(Nc2ncnc3c2sc2ncccc23)cc1 | 56.6%
Nc1nc(N)c2cc(Sc3ccc(Cl)cc3)ccc2n1 | 25.7%
CCN(C(=O)Nc1cccc2ccccc12)c1ccccc1 | 108%
CCN(CC)CCCC(C)Nc1cnc(C(=O)Nc2ccc(Cl)c3cccnc23)cn1 (stereo not drawn) | -23.7% (active)
C/C(=N\NC(=S)Nc1ccccc1)c1ccccn1 | 9.49% (active)
C[C@]12CCc3nc(Nc4ccc(O)cc4)sc3C1=CC[C@@H]1[C@@H]2CC[C@]2(C)/C(=N/NC(N)=S)CC[C@@H]12 | -68.8% (active)
CC1(C)C(N(O)C(=O)Nc2ccc(Cl)cc2)N(c2ccc(Cl)cc2)C(=O)N1CC(=O)N/N=C/C=C/c1ccc([N+](=O)[O-])o1 (stereo not drawn) | -26.8% (active)
COc1ccc(C(=O)c2c(N)nc3n2CCCC3)cc1OC | 109%
Fc1ccc2c(CN3CCO[C@H](COc4cccc(Cl)c4)C3)c[nH]c2c1 | 36.7%
CC(=O)c1c(C)nc(-c2cc(C)cc(Cl)c2)nc1-c1cccc(Oc2ccccc2)c1 | 38.6%
FC(F)(F)c1ccc(/C=N/Nc2nnc3n2N=C(c2ccc(Cl)cc2)CS3)cc1 | 46.7%
O=C1/C(=C\c2cccn2C(=O)c2ccccc2)c2ccccc2N1c1c(Cl)cccc1Cl | 70.4%
Cc1ccc(S(=O)(=O)NC(CCC(=O)Nc2ccc(Cl)cc2)C(=O)Nc2ccc(Cl)cc2)cc1 (stereo not drawn) | 7.96% (active)
CNC(=O)c1cc(Oc2ccc(NC(=O)c3nc(S(C)(=O)=O)n(C)c3-c3ccc(F)cc3)cc2)ccn1 | 69.6%
Nc1c(C(=O)c2ccc(Br)cc2)sc2nc3c(cc12)CCCC3 | 95.4%
CCCCn1cnc(-c2cc(-c3ccccc3)cc(C(F)(F)F)c2)n1 | 103%
COCCCNCC(=O)Nc1c(C)cccc1C | 122%
COc1ccc(/C(=C\c2ccc3c(c2)OCO3)C(=O)Nc2nc3ccccc3s2)cc1 | 98.5%
COc1ccc2[nH]c(O)c(/C=c3/ccc4c(c3)N=C(c3ccc(C(F)(F)F)cc3)N=4)c2c1 | 77.5%
